An excerpt weighted towards active compounds, which were near 5.6% of everything screened.
M18AAP inhibitor – PfM18AAP enzyme inhibition; recombinant PfM18AAP, H-Glu-NHMec fluorogenic cleavage; inhibition, % at 7.35 µM; actives 1.2% (n = 290,000); AID 1822;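 active = inhibition above the campaign mean inhibition over all tested compounds plus 3 SD, cut at about 28% in these data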;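 note: 0% = plate median of test compound wells and 100% = 2 mM ZnCl2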
PHOSPHO1 block – PHOSPHO1 (human) inhibition | recombinant PHOSPHO1, absorbance phosphatase assay | inhibition, % at 13.3 µM | actives 1.1% (n = 290,000) | AID 1565; in the data active = inhibition above about 60%
Target sequence (Q8TCT1 whole entry, looked up): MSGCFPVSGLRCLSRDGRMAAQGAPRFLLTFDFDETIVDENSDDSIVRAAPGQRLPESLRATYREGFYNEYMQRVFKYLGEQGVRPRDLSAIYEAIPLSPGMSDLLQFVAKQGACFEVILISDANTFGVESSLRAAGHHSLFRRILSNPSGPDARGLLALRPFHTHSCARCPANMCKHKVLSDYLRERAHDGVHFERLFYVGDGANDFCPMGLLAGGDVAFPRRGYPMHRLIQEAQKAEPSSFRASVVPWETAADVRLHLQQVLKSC
ALR inh – blocks human ALR sulfhydryl oxidase activity; P55789; purified ALR, DTT oxidation, H2O2 HRP-luminol luminescence; AID 485317; actives 3.8% (n = 290,000); inhibition, % (concentration not given with the values);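 active = mean replicate inhibition above about 79%, with every replicate also reaching it, limit read from the data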
Target sequence (P55789 whole entry, looked up): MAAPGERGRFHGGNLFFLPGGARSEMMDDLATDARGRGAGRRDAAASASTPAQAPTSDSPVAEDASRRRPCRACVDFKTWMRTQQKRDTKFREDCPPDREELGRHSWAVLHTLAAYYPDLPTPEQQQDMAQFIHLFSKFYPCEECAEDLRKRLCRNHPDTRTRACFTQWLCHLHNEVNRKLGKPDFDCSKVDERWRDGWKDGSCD
H9c2 protect – myocardial damage modulation in H9c2 cells. H9c2 cardiomyocytes, H2O2 injury protection, ATPLite, 2 h. protection from H2O2 cell death, % at 20 µM. actives 0.63% (n = 360,000). AID 588492;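 active = compounds giving at least 50% protection of heart cells from peroxide-induced death in the single-dose screen, raw or plate-pattern-corrected value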;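 note: 0% = DMSO wells with peroxide and 100% = DMSO wells without peroxide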
PfG6PD inh – PfG6PD (Plasmodium falciparum) enzyme inhibition | PfGluPho enzyme, NADPH resazurin-diaphorase fluorescence | actives 0.78% (n = 350,000) | inhibition, % at 20 µM;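 active = inhibition reaching at least a set limit at 20 µM in the primary screen, cut at about 59% in these data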;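 note: 0% = DMSO wells with substrate and 100% = DMSO wells lacking glucose-6-phosphate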
Active calls of the source: *; / = no result shown.

SMILES	M18AAP inhibitor	PHOSPHO1 block	ALR inh	H9c2 protect	PfG6PD inh
Fc1ccccc1NC(=S)NNc1ncc(C(F)(F)F)cc1Cl	28*	30	22	-14	-5
Cc1ccc(S(=O)(=O)N[C@@H](Cc2ccccc2)C(=O)N2CCC[C@@H]2C(=O)O)cc1	2	42	-13	-5	-20
COc1ccc(/C=N/NC(=O)CNc2n[nH]c(=O)[nH]c2=O)cc1OC	-6	3	-20	-1	1
COc1cc(C2C(C(C)=O)=C(O)C(=O)N2CCN2CCOCC2)ccc1O (stereo not given)	-3	16	12	6	-8
C=CCNC(=O)c1onc(CSc2cccc(OCC)c2)c1C(=O)O	3	-6	94*	0	-9
CCOc1cc(/C=N/NC(=O)C(=O)N/N=C/c2ccc(O)c(OCC)c2)ccc1O	14	25	12	9	-7
CCOC(=O)N1CCC(C(=O)NNC(=O)c2ccc(Cl)cc2Cl)CC1	-3	5	1	1	-8
Cc1[nH]c2ccccc2c1SCC(=O)NC1CCCCC1	-8	-7	80*	-6	2
CC(=O)Nc1ccc(NC(=O)CSc2nc(=O)n(Cc3cccnc3)c3c2CCC3)cc1	/	/	/	3	-4
CC(C)(C)OC(=O)N1CCC[C@H]1c1nnc(SCC(=O)Nc2ccc(Br)cc2)o1	-11	-1	-9	60*	-1
CC(CCn1cccn1)NC(=O)c1cc(COc2ccc(F)cc2Cl)on1 (stereo not given)	1	1	1	-2	-6
COc1cc2c(cc1OC)[C@@H](NC(=O)C(C)C)[C@H](OCc1ccccc1)C2	/	/	/	11	22
COc1ccc(C(=O)CCN2CCCCCC2)cc1	-5	11	54	-10	3
CCN(CC)c1ccc(/C=C/c2cccc[n+]2C)c(OC)c1	5	19	99*	-13	16
C=CCNC(=O)c1onc(CSc2ccc(C(C)C)cc2)c1C(=O)O	-2	-10	97*	7	-17
CN(Cc1ccc(F)cc1)C(=O)C(Cc1ccccc1)NC(=O)c1ccccc1 (stereo not given)	/	/	0	46	13
COc1ccccc1NC(=O)CSc1ccc2nnc(-c3ccc(C)cc3)n2n1	1	40	-6	69*	1
O=C(c1cc(-c2ccccc2Cl)on1)N1CCN(C(=O)c2ccco2)CC1	-1	11	-11	2	11
O=C(O)CNC(=O)/C=C/c1ccc(Cl)cc1Cl	10	-2	-7	-4	0
COCCN(C(=O)C1CCN(C(=O)c2ccccc2C)CC1)c1c(N)n(CC(C)C)c(=O)[nH]c1=O	/	/	-6	4	-11
Cc1ccc(C)c(NCC(=O)c2ccc(Cl)cc2)c1	28*	31	-7	-8	-88
N#C/C(=C(/O)CSc1ccccn1)c1nc2ccccc2s1	16	-102	82*	3	-13
Cc1c(Cl)cccc1NS(=O)(=O)c1ccc2c(c1)C1C=CCC1C(c1ccc(C(=O)O)cc1)N2 (stereo not given)	6	-12	98*	1	-34
CCN(CC)C(=O)C1=C(C)N(CCC2=CCCCC2)C(=O)C(CC(=O)NCc2cccc3ccccc23)C1 (stereo not given)	/	/	/	11	10
CCN(CC)c1ccc(NC(=O)COC(=O)c2cccs2)cc1	9	100*	98*	-6	18
SMILES	M18AAP inhibitor	PHOSPHO1 block	ALR inh	H9c2 protect	PfG6PD inh
NC(=S)N=Nc1c(O)[nH]c2ccccc12	6	14	/	3	-25
C[C@@H]1CCCCO[C@H](CN(C)C(=O)Nc2ccccc2)[C@@H](C)CN([C@H](C)CO)C(=O)c2cc(NS(=O)(=O)c3cn(C)cn3)ccc2O1	/	/	/	1	14
Cc1ccc(CNCc2cc(Cl)ccc2O)cc1	/	/	/	-2	10
CC(=O)Nc1ccc(NC(=O)Oc2ccccc2)cc1	-1	10	/	3	2
CCC(C)N1C(=O)S/C(=C/c2ccc3c(c2)n(C)c(=O)n3C)C1=O (stereo not given)	-5	-23	-3	57*	4
C=CCN1CC(O)=C(c2nc3ccccc3[nH]2)C1=N	5	32	83*	-4	-8
Cc1ccc(Nc2nc(N)[nH]c(=O)c2N=O)cc1	18	3	1	52*	-7
COc1cc(NC(=O)Nc2ccc3c(c2)OCO3)cc(OC)c1OC	0	6	-10	1	7
Cc1onc(-c2c(Cl)cccc2Cl)c1C(=O)N/N=C(\N)COc1ccc(Cl)cc1	6	-4	-5	70*	-30
Cc1ccc2nsnc2c1S(=O)(=O)N(Cc1ccco1)Cc1cc2ccc(C)c(C)c2[nH]c1=O	5	11	/	27	16
COc1cccc(-c2nc(CS(=O)CC(=O)NC(C)CCc3ccccc3)c(C)o2)c1 (stereo not given)	-3	42	98*	5	-13
O=C(/C=C/[C@H]1O[C@@H](n2ccc(=O)[nH]c2=O)[C@H](O)[C@@H]1O)N1CCN(Cc2ccc(F)cc2)CC1	/	/	/	0	/
COc1ccc(-c2oc3c(OC)c(OC)c(OC)c(O)c3c(=O)c2OC)cc1OC	7	-24	-6	72*	-12
Cc1cc(C)c(O)c(-c2cc(C(=O)Nc3c(C)n(C)n(-c4ccccc4)c3=O)[nH]n2)c1	8	20	99*	-5	-27
Cc1nc2ccc(Br)cn2c1NC(C)(C)C	14	-20	95*	-4	-4
Cc1noc(C)c1C(=O)N1CCC(C(=O)c2ccccc2)CC1	6	34	/	2	-1
CCOc1ccc2[nH]c(=S)[nH]c2c1	1	103*	/	2	-3
Cc1cccc(NCc2ccccc2O)c1	-9	-1	99*	-3	13
CN(C)C(=O)c1cccc(-c2cnc3cccnn23)c1	/	/	/	2	/
COc1ccc(N2CCN(c3ccc(C(=O)O)cc3[N+](=O)[O-])CC2)cc1	1	/	79*	-5	-19
c1coc(-c2nn3c(-c4ccco4)nnc3s2)c1	2	84*	6	42	-11
S=C(NCCCN1CCOCC1)Nc1ccc(Nc2ccccc2)cc1	3	-18	99*	8	12
CC(=O)Oc1cc(O)c2c(=O)c(OC(C)=O)c(-c3ccc(OC(C)=O)c(OC(C)=O)c3)oc2c1	/	/	82*	45	25
Cn1c(N)c(C(=O)COC(=O)c2ccnc3ccccc23)c(=O)n(C)c1=O	-3	-11	-5	2	0
Cc1ccc2[nH]c(=O)c(NC(N)=S)nc2c1	-8	-40	/	0	12
SMILES	M18AAP inhibitor	PHOSPHO1 block	ALR inh	H9c2 protect	PfG6PD inh
O=C(CC[C@H]1O[C@@H](n2cnc3c(NC(=O)c4ccccc4)ncnc32)[C@H](O)[C@@H]1O)N[C@@H](CO)c1ccccc1	/	/	/	2	/
CCN(CCNC(=O)C1CCCN(Cc2nc(-c3ccc(OC)cc3)oc2C)C1)c1ccccc1 (stereo not given)	2	18	96*	2	19
CN(C)c1ccc(NC(=O)c2ccc(N3CCOCC3)nc2)cc1	2	19	100*	2	21
Cc1ccc(-c2c(C(=O)N/N=C/C3CC=CCC3)nnn2-c2nonc2N)cc1 (stereo not given)	-12	12	-1	0	4
O=C(NCCN1CCOCC1)c1ccc(CSc2nc3ccncc3n2Cc2ccc(F)cc2)cc1	2	2	99*	1	-11
CC(=O)c1ccc(OCc2cc(C(=O)NC(C)CCn3cccn3)no2)cc1 (stereo not given)	-14	/	-11	-3	-12

Source: PubChem
